The text below walks through data of ChEMBL document CHEMBL3988442, “University of Dundee, Small-Polar-MMV Screening Library” (2021).

For some of these results: Entries with a potency or affinity are not part of this list.

Set-up in all cases: scale not given: direction of the effect not stated beside the values
For assay [1], the target named is Protein translocase subunit SecA (Escherichia coli (strain K12)) (UniProt P10408). The assay can be described thus: Assay to Identify E. coli SecA ATPase Inhibitors. Type of assay: functional. The settings on record: 30 µM.
In assay [2] the target is T1, Ubiquitin-activating enzyme e1, putative (Leishmania donovani (strain BPK282A1)) (UniProt E9BSI1).
T1 sequence (whole entry): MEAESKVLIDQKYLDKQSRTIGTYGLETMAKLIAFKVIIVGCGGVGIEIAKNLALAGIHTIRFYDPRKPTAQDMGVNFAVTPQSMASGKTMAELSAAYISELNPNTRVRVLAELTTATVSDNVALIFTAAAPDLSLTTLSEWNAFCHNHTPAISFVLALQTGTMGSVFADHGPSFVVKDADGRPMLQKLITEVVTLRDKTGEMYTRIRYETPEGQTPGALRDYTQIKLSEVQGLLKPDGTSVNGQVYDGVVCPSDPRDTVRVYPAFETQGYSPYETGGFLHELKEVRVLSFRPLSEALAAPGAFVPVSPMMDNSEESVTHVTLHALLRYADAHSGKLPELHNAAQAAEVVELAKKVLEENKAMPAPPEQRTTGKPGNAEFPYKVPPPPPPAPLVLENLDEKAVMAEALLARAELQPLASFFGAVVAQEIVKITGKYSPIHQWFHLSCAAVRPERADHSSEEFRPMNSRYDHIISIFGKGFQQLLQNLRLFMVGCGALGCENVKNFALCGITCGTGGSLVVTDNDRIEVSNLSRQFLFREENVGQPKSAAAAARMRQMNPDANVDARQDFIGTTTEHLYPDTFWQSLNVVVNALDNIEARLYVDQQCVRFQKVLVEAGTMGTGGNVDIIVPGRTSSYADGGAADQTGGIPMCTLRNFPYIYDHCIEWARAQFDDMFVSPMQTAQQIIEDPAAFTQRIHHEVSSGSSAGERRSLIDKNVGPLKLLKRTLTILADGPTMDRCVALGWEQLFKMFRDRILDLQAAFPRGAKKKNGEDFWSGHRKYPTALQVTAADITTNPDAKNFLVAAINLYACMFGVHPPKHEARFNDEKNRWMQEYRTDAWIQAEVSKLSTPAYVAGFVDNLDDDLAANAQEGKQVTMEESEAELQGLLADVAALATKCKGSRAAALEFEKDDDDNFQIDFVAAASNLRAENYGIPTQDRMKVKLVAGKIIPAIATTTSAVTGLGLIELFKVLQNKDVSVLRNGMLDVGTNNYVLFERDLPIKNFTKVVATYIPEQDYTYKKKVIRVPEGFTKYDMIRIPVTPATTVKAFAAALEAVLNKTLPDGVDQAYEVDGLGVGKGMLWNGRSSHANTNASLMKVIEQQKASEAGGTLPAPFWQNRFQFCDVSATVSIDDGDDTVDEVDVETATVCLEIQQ
The assay can be described thus: Leishmania donovani Ubiquitin Activating Enzyme (LdE1). Type of assay: functional. The settings on record: 30 µM.

Assay [3] concerns the target AMP-activated protein kinase, AMPK (Homo sapiens) (UniProt P54646+O43741+P54619+Q9UGJ0+Q9Y478+Q13131+Q9UGI9). The assay can be described thus: AMP-dependent Kinase enzyme assay. An in vitro enzyme assay that detects ADP turnover that is directly proportional to AMPK activity. This uses naive AMPK that is activated during the assay with MK-8722. The conditions noted are these: 30 µM. In kind it is functional.

In assay [4] the target is Sialic acid-binding Ig-like lectin 9 (Homo sapiens) (UniProt Q9Y336). Nature of the assay: Hs-Siglec9 ALPHAscreen SOP 20170721. The settings on record: 10 µM. Background: Bead proximity is the source of the signal in Alpha formats.
In assay [5] the test system is Trypanosoma cruzi. Nature of the assay: Trypanosoma cruzi phosphomannomutase and mannose-1-phosphate guanylyltransferase assay. In kind it is functional. The conditions noted are these: 10 µM.
In assay [6] the target is T2, Arginase-2, mitochondrial (Homo sapiens) (UniProt P78540).
T2 sequence (whole entry): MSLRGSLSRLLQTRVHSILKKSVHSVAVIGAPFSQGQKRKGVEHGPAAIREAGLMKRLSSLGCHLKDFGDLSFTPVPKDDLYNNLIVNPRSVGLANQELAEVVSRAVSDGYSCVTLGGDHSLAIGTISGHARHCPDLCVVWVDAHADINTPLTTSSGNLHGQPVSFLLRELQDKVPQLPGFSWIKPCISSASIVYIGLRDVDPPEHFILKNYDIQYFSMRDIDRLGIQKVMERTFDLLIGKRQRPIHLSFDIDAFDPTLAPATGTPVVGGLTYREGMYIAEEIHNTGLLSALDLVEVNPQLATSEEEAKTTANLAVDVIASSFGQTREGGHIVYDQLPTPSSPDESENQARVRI
Nature of the assay: in vitro enzyme assay to detect the production of urea directly proportional to the activity of Arginase II. Also: in the data most compounds retested in dose-response had high values. In kind it is functional. The conditions noted are these: 33.3 µM.

Assay [7] concerns the target T3, Proteasome subunit beta (Trypanosoma cruzi) (UniProt O96673).
T3 sequence (whole entry): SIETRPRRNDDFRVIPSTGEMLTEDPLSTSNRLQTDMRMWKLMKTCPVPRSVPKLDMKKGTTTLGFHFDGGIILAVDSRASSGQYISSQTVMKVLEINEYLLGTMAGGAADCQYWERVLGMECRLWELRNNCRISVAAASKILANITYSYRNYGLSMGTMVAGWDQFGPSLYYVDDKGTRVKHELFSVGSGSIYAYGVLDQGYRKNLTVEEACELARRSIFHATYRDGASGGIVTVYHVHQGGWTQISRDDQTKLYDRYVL
Nature of the assay: Trypanosoma cruzi proteasome chymotrypsin-like activity (TcProtChymo) assay. Also: in the data most compounds retested in dose-response had high values. In kind it is functional. The conditions noted are these: 9.37 µM.

The species entered for assay [8] is Homo sapiens. Nature of the assay: To identify inhibition of the IFN signalling (Jak-Stat) pathway via expression of an eGFP reporter gene under the control of an IFN-stimulated response element (ISRE) containing MxA promoter. Type of assay: functional. The settings on record: 30 µM. Background: A reporter such as luciferase makes a cellular process visible.
The target of assay [9] is T4, Tyrosyl-tRNA synthetase, putative (Trypanosoma cruzi (strain CL Brener)) (UniProt Q4DSP6).
T4 sequence (whole entry): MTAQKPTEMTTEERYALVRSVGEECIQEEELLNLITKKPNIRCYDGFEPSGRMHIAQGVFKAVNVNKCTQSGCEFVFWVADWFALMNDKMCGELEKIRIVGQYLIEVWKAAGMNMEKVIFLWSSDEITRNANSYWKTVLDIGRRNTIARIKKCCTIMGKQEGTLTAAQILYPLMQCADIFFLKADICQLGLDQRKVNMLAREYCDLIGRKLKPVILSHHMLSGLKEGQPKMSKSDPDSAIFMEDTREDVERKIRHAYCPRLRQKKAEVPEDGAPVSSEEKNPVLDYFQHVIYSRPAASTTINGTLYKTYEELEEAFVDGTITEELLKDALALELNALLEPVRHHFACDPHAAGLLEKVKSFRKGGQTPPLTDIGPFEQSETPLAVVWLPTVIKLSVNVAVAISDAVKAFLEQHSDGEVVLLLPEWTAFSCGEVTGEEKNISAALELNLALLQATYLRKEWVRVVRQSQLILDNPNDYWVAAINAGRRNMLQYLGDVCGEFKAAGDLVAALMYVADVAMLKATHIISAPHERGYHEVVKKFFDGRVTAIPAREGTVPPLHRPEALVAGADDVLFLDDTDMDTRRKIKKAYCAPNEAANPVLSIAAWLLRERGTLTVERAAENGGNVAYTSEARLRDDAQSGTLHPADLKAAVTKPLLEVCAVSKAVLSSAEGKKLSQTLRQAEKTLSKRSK
Nature of the assay: Trypanosoma cruzi tyrosyl tRNA synthetase (TcYRS) _High Tyrosine SOP. Also: in the data most compounds retested in dose-response had high values. Type of assay: functional. The conditions noted are these: 30 µM.

Assay [10] deals with T4, Tyrosyl-tRNA synthetase, putative (Trypanosoma cruzi (strain CL Brener)). Nature of the assay: Trypanosoma cruzi tyrosyl tRNA synthetase (TcYRS) SOP. In kind it is functional. The conditions noted are these: 30 µM.
Assay [11] has as its target Chromo domain-containing protein 1 (Saccharomyces cerevisiae (strain ATCC 204508 / S288c) (Baker's yeast)) (UniProt P32657). Nature of the assay: ScCHD-1 Enzyme Inhibition Assay. Also: in the data most compounds retested in dose-response had high values. The settings on record: 30 µM. Type of assay: functional.

Sequence of Chromo domain-containing protein 1 (Saccharomyces cerevisiae (strain ATCC 204508 / S288c) (Baker's yeast)) (P32657 whole entry, the tested form may be a part): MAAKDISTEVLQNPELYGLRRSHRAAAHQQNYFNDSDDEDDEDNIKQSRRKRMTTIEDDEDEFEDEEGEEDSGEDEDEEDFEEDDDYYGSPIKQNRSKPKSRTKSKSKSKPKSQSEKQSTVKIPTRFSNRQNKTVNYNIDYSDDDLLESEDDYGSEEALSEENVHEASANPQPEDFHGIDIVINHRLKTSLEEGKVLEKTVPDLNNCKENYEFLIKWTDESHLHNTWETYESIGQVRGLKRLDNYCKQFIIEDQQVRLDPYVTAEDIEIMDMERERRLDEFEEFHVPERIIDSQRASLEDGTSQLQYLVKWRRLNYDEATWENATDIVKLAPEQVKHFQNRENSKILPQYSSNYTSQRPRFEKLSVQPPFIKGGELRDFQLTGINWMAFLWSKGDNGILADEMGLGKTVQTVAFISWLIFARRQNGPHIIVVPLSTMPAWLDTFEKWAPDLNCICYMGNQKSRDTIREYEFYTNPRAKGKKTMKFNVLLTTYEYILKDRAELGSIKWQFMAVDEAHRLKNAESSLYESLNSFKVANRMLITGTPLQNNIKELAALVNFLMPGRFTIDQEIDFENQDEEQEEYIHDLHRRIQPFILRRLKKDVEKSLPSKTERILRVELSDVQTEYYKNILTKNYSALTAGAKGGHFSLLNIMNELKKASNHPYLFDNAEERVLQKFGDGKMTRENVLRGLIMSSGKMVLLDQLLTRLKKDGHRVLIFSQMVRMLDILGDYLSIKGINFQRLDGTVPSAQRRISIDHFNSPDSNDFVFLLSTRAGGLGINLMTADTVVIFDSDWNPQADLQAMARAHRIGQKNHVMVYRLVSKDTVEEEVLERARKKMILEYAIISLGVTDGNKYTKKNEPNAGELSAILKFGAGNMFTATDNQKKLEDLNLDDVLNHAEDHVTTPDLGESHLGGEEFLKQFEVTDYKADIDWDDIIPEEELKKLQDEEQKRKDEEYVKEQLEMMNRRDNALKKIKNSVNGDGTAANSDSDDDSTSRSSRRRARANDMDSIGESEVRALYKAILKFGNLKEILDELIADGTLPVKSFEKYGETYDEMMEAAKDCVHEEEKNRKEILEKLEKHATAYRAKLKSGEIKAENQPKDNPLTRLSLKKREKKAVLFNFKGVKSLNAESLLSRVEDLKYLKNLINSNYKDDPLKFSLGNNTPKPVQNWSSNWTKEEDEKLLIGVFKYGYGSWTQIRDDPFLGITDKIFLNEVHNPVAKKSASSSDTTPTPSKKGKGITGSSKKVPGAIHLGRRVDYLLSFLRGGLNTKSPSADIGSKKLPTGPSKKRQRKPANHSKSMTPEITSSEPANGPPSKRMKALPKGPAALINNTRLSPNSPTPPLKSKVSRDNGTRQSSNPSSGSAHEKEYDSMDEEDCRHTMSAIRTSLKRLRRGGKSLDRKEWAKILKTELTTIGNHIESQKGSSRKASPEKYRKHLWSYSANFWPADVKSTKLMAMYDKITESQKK
Sequence of Sialic acid-binding Ig-like lectin 9 (Homo sapiens) (Q9Y336 whole entry): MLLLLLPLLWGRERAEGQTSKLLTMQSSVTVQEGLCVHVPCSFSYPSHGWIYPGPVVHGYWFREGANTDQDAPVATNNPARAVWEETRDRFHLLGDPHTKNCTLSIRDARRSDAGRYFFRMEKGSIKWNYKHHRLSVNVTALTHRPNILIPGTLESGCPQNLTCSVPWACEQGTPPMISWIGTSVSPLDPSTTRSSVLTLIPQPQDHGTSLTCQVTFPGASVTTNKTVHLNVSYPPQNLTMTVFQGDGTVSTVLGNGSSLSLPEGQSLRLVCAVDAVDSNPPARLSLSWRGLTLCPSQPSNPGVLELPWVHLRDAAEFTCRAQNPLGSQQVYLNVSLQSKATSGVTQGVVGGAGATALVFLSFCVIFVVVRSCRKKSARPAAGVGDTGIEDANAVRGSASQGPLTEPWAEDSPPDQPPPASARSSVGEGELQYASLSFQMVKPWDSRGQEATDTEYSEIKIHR
Sequence of Protein translocase subunit SecA (Escherichia coli (strain K12)) (P10408 whole entry): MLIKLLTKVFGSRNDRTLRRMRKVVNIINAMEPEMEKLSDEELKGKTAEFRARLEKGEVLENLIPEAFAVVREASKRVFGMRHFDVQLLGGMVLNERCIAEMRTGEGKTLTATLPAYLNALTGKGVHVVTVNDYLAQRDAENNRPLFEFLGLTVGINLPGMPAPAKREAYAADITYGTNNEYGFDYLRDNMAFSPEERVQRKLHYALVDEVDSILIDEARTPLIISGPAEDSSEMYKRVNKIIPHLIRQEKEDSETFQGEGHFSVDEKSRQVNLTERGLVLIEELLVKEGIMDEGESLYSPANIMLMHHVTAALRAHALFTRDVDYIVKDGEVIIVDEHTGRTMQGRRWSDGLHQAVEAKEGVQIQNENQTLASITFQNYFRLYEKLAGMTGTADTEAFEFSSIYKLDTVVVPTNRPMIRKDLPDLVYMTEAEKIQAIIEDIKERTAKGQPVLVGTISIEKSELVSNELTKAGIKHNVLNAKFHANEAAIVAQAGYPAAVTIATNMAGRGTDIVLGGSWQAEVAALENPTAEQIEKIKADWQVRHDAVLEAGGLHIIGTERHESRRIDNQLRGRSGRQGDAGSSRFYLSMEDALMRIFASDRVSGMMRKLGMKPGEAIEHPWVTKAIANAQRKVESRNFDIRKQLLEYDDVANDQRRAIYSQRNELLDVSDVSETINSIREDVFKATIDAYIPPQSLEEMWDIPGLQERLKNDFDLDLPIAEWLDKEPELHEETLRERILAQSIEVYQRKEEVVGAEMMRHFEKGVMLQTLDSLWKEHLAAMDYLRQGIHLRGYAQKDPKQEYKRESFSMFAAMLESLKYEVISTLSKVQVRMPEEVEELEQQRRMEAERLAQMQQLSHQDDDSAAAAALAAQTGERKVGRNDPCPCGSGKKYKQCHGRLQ

Take `Cc1cccc(-n2cc(C(=O)N3CCn4c(C)nnc4C3)nn2)c1`: the Percent Effect is -9.19% in assay [1]; -2.74% in assay [2]; 2.62% in [3]; 0.154% in [4]; -4.17% in assay [5]; -8.38% in assay [6]. Besides, the Percent Effect in assay [7] was 3%; in assay [8] it was 21.1%; in assay [9] it was 3.12%; in assay [10], 1.24%; in [11] it was 0.00385%.

For `CC(=O)Nc1ncc(S(=O)(=O)Nc2ccc(F)cc2)s1`, the Percent Effect is -4.49% in assay [1]; 17.3% in assay [2]; -9.36% in [3]; -7.58% in assay [4]; 2.36% in [5]; -0.88% in assay [6]. For the same compound, the Percent Effect in assay [7] is 12.2%; in assay [8], 20.4%; in assay [9], 3.17%; in assay [10], 10.3%; in [11], -10.6%.

Consider `CCOC(CC)C(=O)NCc1ccnc(Oc2ccc(F)cc2)c1` (stereo unspecified), for which the Percent Effect in [1] is -0.936%; in [2], -2.7%; in [3], -2.91%; in assay [4], 0.458%; in [5] it was -3.28%; in assay [6] it was 4.29%. Moreover, the Percent Effect is 11% in [7]; 9.46% in assay [8]; 7.94% in [9]; 12.2% in assay [10]; -1.51% in assay [11].

As for `O=C(Cc1ccsc1)N1C[C@@H]2CN(Cc3ccoc3)CCO[C@@H]2C1`, the Percent Effect in assay [1] was -1.51%; in assay [2], 0%; in assay [3] it was 4.82%; in assay [4], 8.18%; in [5] it was 1.86%; in assay [6], 0.955%. The Percent Effect in assay [7] was 14.6%; in assay [8] it was -8.8%; in [9], 0%; in assay [10], 7.69%; in assay [11], 11.3%.

As to `CCOc1ccc(Cl)c(C(=O)N2CCN(CCO)CC2)n1`, the Percent Effect in assay [1] is -5.67%; in [2], 10.4%; in assay [3], -0.195%; in assay [4], 9%; in assay [5], -3%; in [6] it was 0.356%. The Percent Effect in assay [7] was 4.05%; in [8], 5.42%; in assay [9], 4.85%; in [10], 9.76%; in [11] it was -4.45%.

As to `CC(=O)NCC(=O)N1CC[C@H](OCC2CC2)[C@@H]1Cc1cccnc1`, the Percent Effect in [1] is -0.669%; in assay [2], 5.33%; in assay [3] it was -3.45%; in assay [4], 5.96%; in [5] it was -2.51%; in assay [6], -50%. Besides, the Percent Effect in [7] is 5.47%; in assay [8] it was 1.5%; in assay [9], 1.04%; in assay [10], -47.5%; in assay [11], -0.336%.

For `c1cnnc(N2CCCC2CNc2ncnc3c2CCC3)c1` (stereo unspecified), the Percent Effect in [1] was -5.27%; in assay [2], 1.27%; in assay [3], 4.89%; in [4], -6.25%; in [5], -1.95%; in [6], 3.66%. The Percent Effect in assay [7] is 1.54%; in assay [8], -1.2%; in [9] it was 11.5%; in [10] it was 15.2%; in assay [11], 1.39%.

In the case of `Cc1cnn(CC2CCCN2Cc2nccn2C)c1` (stereo unspecified), the Percent Effect is -3.05% in [1]; -16.5% in assay [2]; -3.78% in assay [3]; -0.409% in assay [4]; 3.59% in assay [5]; 1.5% in assay [6]. Further, the Percent Effect in assay [7] was 3.94%; in assay [8], 4.67%; in assay [9] it was 4.17%; in assay [10] it was 5.06%; in assay [11], -13.2%.

Take `CC(C)COCC(NC(=O)c1cc[nH]n1)c1ccco1` (stereo unspecified): the Percent Effect is -5.65% in assay [1]; 24.3% in [2]; -9.5% in [3]; 15.5% in [4]; 1.79% in assay [5]; -13.6% in assay [6]. Moreover, the Percent Effect is 5.59% in assay [7]; 19.5% in [8]; 4.43% in [9]; 18.5% in [10]; -12.3% in [11].

Consider `N#Cc1ccc(N2CCN(C(=O)c3cc(C4CC4)[nH]n3)CC2)c(F)c1`, for which the Percent Effect in assay [1] is -6.31%; in assay [2], 8.11%; in [3], -4.12%; in [4], 19.3%; in assay [5], 5.29%; in assay [6] it was -4.99%. The Percent Effect is -0.179% in assay [7]; 7.83% in [8]; 4.95% in [9]; 23.2% in [10]; -7.65% in [11].

Turning to `Cc1cc(C(F)(F)F)c2c(C3CCN(S(=O)(=O)N(C)C)CC3)noc2n1`, the Percent Effect in [1] is -2.53%; in assay [2], 12.2%; in assay [3], 6.65%; in [4], 11.8%; in assay [5], -0.395%; in assay [6] it was 1.62%. The Percent Effect was 6.55% in assay [7]; 3.27% in [8]; 6.45% in [9]; 16.9% in assay [10]; -15.2% in assay [11].
